Columns and labels:
[1] = tested on: Botulinum neurotoxin type F light chain protease (Clostridium botulinum); experiment: Botulinum neurotoxin type F light chain protease inhibition, multiplex microsphere flow cytometry, validation set (AID 588459); conditions: multiplex microsphere protease substrate cleavage assay, at 10 µM, hits give high values
[2] = molecular target: Botulinum neurotoxin type A (Clostridium botulinum) (UniProt P0DPI0); experiment: BoNT/A light chain protease inhibitors, biochemical, multiplex microsphere flow cytometry, validation set (AID 588460); conditions: at 10 µM, hits give high values
[3] = molecular target: Lethal factor (Bacillus anthracis) (UniProt P15917); experiment: Lethal factor protease inhibitors, Bacillus anthracis, multiplex microsphere cleavage assay, validation set (AID 588461); conditions: flow cytometry, at 10 µM, hits give high values

Measured: inhibition

Sequence of Botulinum neurotoxin type A (Clostridium botulinum) (P0DPI0 whole entry, looked up): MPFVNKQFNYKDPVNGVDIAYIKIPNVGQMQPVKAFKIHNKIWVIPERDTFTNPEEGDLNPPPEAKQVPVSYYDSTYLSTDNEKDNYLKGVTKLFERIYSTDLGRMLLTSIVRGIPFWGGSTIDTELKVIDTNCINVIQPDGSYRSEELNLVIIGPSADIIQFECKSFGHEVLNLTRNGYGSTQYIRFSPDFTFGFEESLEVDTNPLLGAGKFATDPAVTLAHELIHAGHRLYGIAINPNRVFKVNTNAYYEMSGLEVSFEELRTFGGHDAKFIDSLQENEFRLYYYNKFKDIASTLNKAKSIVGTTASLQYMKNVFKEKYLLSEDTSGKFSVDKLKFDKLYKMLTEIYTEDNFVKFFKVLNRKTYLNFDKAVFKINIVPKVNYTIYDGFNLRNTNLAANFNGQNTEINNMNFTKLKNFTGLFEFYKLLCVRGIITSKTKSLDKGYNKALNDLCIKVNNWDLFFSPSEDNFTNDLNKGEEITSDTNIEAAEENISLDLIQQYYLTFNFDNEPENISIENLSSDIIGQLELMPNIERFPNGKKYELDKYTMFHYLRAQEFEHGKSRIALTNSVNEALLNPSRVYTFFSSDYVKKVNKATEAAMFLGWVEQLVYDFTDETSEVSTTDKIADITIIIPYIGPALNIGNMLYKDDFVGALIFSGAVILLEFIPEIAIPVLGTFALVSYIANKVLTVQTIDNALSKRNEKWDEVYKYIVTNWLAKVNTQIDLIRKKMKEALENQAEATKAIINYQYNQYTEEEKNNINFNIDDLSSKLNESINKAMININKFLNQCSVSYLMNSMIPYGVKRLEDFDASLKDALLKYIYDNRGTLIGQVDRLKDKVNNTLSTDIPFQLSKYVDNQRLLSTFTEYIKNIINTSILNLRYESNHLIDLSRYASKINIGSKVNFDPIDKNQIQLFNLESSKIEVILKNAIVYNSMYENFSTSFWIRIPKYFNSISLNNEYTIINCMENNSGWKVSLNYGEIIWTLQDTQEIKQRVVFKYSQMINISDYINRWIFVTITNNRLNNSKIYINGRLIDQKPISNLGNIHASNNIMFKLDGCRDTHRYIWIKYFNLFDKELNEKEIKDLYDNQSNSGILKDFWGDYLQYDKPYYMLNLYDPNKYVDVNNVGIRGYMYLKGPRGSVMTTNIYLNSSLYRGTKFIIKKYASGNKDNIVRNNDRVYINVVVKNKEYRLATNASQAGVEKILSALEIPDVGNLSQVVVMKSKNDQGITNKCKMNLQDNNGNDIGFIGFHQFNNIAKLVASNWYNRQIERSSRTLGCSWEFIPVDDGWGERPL
Sequence of Lethal factor (Bacillus anthracis) (P15917 whole entry, looked up): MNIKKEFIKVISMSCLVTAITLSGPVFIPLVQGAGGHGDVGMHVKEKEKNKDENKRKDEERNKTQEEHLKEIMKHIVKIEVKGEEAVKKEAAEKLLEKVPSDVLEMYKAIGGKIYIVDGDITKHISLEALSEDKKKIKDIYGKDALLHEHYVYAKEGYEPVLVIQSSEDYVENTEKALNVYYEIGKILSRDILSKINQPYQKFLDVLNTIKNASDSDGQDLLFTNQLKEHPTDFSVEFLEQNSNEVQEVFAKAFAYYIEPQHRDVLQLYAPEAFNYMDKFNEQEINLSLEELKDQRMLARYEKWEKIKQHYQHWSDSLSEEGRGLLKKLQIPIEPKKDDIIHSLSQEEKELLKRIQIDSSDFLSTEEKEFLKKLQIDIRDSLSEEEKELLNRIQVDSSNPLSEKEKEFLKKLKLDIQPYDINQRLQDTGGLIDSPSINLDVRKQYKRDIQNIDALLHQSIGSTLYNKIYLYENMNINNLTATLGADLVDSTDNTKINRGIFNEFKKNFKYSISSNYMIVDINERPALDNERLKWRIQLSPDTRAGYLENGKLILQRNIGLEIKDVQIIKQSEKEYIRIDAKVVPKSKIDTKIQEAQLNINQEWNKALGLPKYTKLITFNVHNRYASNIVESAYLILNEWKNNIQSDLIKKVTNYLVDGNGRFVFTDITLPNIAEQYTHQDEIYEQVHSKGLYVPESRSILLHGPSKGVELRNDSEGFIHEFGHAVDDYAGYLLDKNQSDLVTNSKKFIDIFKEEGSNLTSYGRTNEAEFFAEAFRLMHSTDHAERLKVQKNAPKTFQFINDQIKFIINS

COc1ccc(OC)c(C(=O)c2coc3ccc(O)cc23)c1
inactive: [1] -0.5% | [2] -1.6% | [3] 7%

CCOC(=O)Cc1c(C)nc(N)[nH]c1=O
inactive: [1] 2.8% | [2] 0.8% | [3] -3.1%

COc1cc(OC)cc(C(=O)N[C@@H](CCSC)c2nc3ccccc3[nH]2)c1
inactive: [1] 0.7% | [2] 0.8% | [3] -0.7%

O=C(O)c1cnccn1
inactive: [1] -5.5% | [2] -1.6% | [3] -1.5%

Cc1ccccc1C(=O)NNc1ncnc2c1cnn2C
inactive: [1] 3.1% | [2] -0.7% | [3] 1.7%

C[C@@H]1C[C@H]2[C@@H]3C[C@H](F)C4=CC(=O)C=C[C@]4(C)[C@@]3(F)[C@@H](O)C[C@]2(C)[C@@]1(O)C(=O)CO
inactive: [1] 0.3% | [2] 0.4% | [3] 0.5%

O=C(O)CCCCCN=C1CCc2ccccc2N1
inactive: [1] 1.6% | [2] -0.4% | [3] 0.8%

CC(=O)Nc1ccc(OS(=O)(=O)c2c(C)cc(C)cc2C)cc1
inactive: [1] -3.3% | [2] -1% | [3] -0.9%

COc1ccc(CCN(C)CCCC(C#N)(c2cc(OC)c(OC)c(OC)c2)C(C)C)cc1OC (stereo not drawn)
inactive: [1] 5.3% | [2] 1.8% | [3] 6.4%

COc1cccc2c1C(=O)O/C2=C/c1ccc2c(c1)OCO2
inactive: [1] -0.9% | [2] -0.8% | [3] 2.1%

CCC1(c2ccccc2)NC(=S)N(c2ccc(C)c(C)c2)N1 (stereo not drawn)
inactive: [1] 1% | [2] -0.8% | [3] -3%

From PubChem BioAssay
